Measurements taken from publication PMC5540273 (PLoS ONE, 2017).

System: VRK2
Details: concentration: 1 μM, replicates: in singlicate; n = 1
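Note: KINOMEscan kinase panel screen.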

| SMILES | %Inh |
| --- | --- |
| O=C(NCCNc1ccnc(Nc2ccc(F)cc2)n1)Nc1ccc2c(c1)OCO2 [GSK1379882] | 0% |
| O=C(NCc1cccs1)c1cc(C(=O)c2c(Cl)cccc2Cl)c[nH]1 [GW823670] | 0% |
| Cc1ccc(-c2ccc3c(ccc4sc5c(c43)NC[C@@H](C)N=C5N(C)C)n2)cn1 | 0% |
| Cc1cc(Nc2nc(-c3cccc(C)n3)nc3ccccc23)ccn1 [GW872411] | 40% |
| Nc1nc(-c2ccccc2F)c(-c2ccnc3ccccc23)s1 [GW560459] | 37% |
| COc1ccc(-c2cc3c(C)nc(N)nc3n([C@H]3CC[C@H](O)CC3)c2=O)cn1 | 0% |
| OCCCNc1nccc(-c2c(-c3cccc(C(F)(F)F)c3)nn3cc(C(F)(F)F)ccc23)n1 [GW630813] | 18% |
| CN(C)c1cc(-c2ccc3c(N)n[nH]c3c2)nc(N)n1 [GSK2219329] | 0% |
| Cl.c1ccc(Cn2cnc3cc(Nc4ncnc5ccccc45)ccc32)cc1 [GW272142] | 0% |
| Cc1cccc(-c2cc(-c3c[nH]nc3-c3ccccn3)ccn2)c1 [GW679395] | 26% |
| CCC(=O)c1c(-c2ccccc2)c2cc(Cl)ccc2c(=O)n1Cc1cc(S(C)(=O)=O)n(CCC(C)(C)O)n1 | 0% |
| Cc1nnc(-c2ccc(C)c(-c3ccc(C(=O)O)cc3)c2)o1 [GW608005] | 0% |
| COc1cc2nccc(Nc3ccc(OCc4ccc(NC(C)=O)cc4)cc3)c2cc1OC.Cl [GW440135] | 35% |
| COC(=O)c1c(-c2ccccc2)c2cc(Br)ccc2c(=O)n1Cc1ccc(NC(=O)CCC(=O)O)cc1 | 0% |
| Cc1nc(N(C)[C@H]2CN(C(=O)CC#N)CC[C@H]2C)c2cc[nH]c2n1 | 0% |
| COc1cc2ncn(-c3cc(OCc4ccncc4)c(C(N)=O)s3)c2cc1OC [GSK336313] | 0% |
| CCC(=O)c1c(-c2ccccc2)c2cc(Cl)ccc2c(=O)n1Cc1cc(S(C)(=O)=O)n(CC(N)=O)n1 | 0% |
| CCS(=O)c1ccc(-c2coc3ccc(-c4nnc(C)o4)cc23)cc1 (stereo not drawn) | 2% |

| SMILES | %Inh |
| --- | --- |
| COc1ccc(-c2cc3c(C)nc(N)nc3n([C@H]3CC[C@H](OCCO)CC3)c2=O)cn1 | 0% |
| CC(C)(C)c1ccc(C(=O)Nc2cn3cc(-c4ccccc4)ccc3n2)cc1 | 1% |
| COc1cc(Nc2nccc(N3CCC(NC(=O)C4COc5ccccc5O4)C3)n2)cc(OC)c1OC (stereo not drawn) [GSK1379761] | 41% |
| CN1C(=O)C(Nc2ccccc2)=C(c2ccccc2)C1=O [SB-300079] | 19% |
| COc1ccc(-n2cnc3c(N)ncnc32)cc1 [SKF-97236] | 0% |
| CCc1ccc(-c2ccc3c(c2)-c2nn(C)cc2S(=O)(=O)N3C)cc1 | 14% |
| Cc1ccc(Oc2ccc(Nc3ncnc4cc[nH]c34)cc2C)cn1 | 0% |
| O=C(Nc1n[nH]c2nc(-c3ccccc3)c(Br)cc12)C1CC1 [SB-708998] | 0% |
| Cc1ccccc1COc1cc(-n2cnc3cc(Cl)ccc32)sc1C(N)=O [GW813349] | 0% |
| COc1cc(OC)cc(-c2cc3cnc(N)nc3nc2NC(=O)NC(C)(C)C)c1 | 0% |
| COc1cc(Nc2nccc(N3CCC(NC(=O)C(C)c4ccc(Cl)cc4)C3)n2)cc(OC)c1OC (stereo not drawn) [GSK1379757] | 0% |
| CCCC(=O)Nc1n[nH]c2ncc(-c3cccc4ccccc34)cc12 [SB-642057] | 0% |
| COc1ccc(-c2coc3ccc(-c4nnc(SCc5cccc(C#N)c5)o4)cc23)cc1 | 0% |
| Cc1nnc(-c2ccc3ncn(-c4ccc(S(C)=O)cc4)c3c2)o1 (stereo not drawn) | 0% |
| O=C1NC(=O)C(c2ccccc2)=C1Nc1cccc(O)c1 [SB-390534] | 0% |
| Nc1ncnc2c1ncn2-c1cccc2ccccc12 [SKF-97184] | 29% |
| COc1ccc(Nc2nccc(N3CCC(NS(=O)(=O)c4ccc(NC(C)=O)cc4)C3)n2)cc1 (stereo not drawn) [GSK1379729] | 16% |
| COc1cc2ncn(-c3cc(OCc4ccc(S(C)(=O)=O)cc4)c(C(N)=O)s3)c2cc1OC [GW869979] | 2% |

System: WEE1
Details: concentration: 1 μM, replicates: in singlicate; n = 1

| SMILES | %Inh |
| --- | --- |
| O=C(NCCNc1ccnc(Nc2ccc(F)cc2)n1)Nc1ccc2c(c1)OCO2 [GSK1379882] | 13% |
| O=C(NCc1cccs1)c1cc(C(=O)c2c(Cl)cccc2Cl)c[nH]1 [GW823670] | 2% |
| Cc1ccc(-c2ccc3c(ccc4sc5c(c43)NC[C@@H](C)N=C5N(C)C)n2)cn1 | 0% |
| Cc1cc(Nc2nc(-c3cccc(C)n3)nc3ccccc23)ccn1 [GW872411] | 1% |
| Nc1nc(-c2ccccc2F)c(-c2ccnc3ccccc23)s1 [GW560459] | 0% |
| COc1ccc(-c2cc3c(C)nc(N)nc3n([C@H]3CC[C@H](O)CC3)c2=O)cn1 | 0% |
| OCCCNc1nccc(-c2c(-c3cccc(C(F)(F)F)c3)nn3cc(C(F)(F)F)ccc23)n1 [GW630813] | 0% |
| CN(C)c1cc(-c2ccc3c(N)n[nH]c3c2)nc(N)n1 [GSK2219329] | 3% |
| Cl.c1ccc(Cn2cnc3cc(Nc4ncnc5ccccc45)ccc32)cc1 [GW272142] | 4% |
| Cc1cccc(-c2cc(-c3c[nH]nc3-c3ccccn3)ccn2)c1 [GW679395] | 13% |
| CCC(=O)c1c(-c2ccccc2)c2cc(Cl)ccc2c(=O)n1Cc1cc(S(C)(=O)=O)n(CCC(C)(C)O)n1 | 0% |
| Cc1nnc(-c2ccc(C)c(-c3ccc(C(=O)O)cc3)c2)o1 [GW608005] | 0% |
| COc1cc2nccc(Nc3ccc(OCc4ccc(NC(C)=O)cc4)cc3)c2cc1OC.Cl [GW440135] | 29% |
| COC(=O)c1c(-c2ccccc2)c2cc(Br)ccc2c(=O)n1Cc1ccc(NC(=O)CCC(=O)O)cc1 | 0% |
| Cc1nc(N(C)[C@H]2CN(C(=O)CC#N)CC[C@H]2C)c2cc[nH]c2n1 | 0% |
| COc1cc2ncn(-c3cc(OCc4ccncc4)c(C(N)=O)s3)c2cc1OC [GSK336313] | 33% |
| CCC(=O)c1c(-c2ccccc2)c2cc(Cl)ccc2c(=O)n1Cc1cc(S(C)(=O)=O)n(CC(N)=O)n1 | 4% |
| CCS(=O)c1ccc(-c2coc3ccc(-c4nnc(C)o4)cc23)cc1 (stereo not drawn) | 7% |

| SMILES | %Inh |
| --- | --- |
| COc1ccc(-c2cc3c(C)nc(N)nc3n([C@H]3CC[C@H](OCCO)CC3)c2=O)cn1 | 0% |
| CC(C)(C)c1ccc(C(=O)Nc2cn3cc(-c4ccccc4)ccc3n2)cc1 | 6% |
| COc1cc(Nc2nccc(N3CCC(NC(=O)C4COc5ccccc5O4)C3)n2)cc(OC)c1OC (stereo not drawn) [GSK1379761] | 10% |
| CN1C(=O)C(Nc2ccccc2)=C(c2ccccc2)C1=O [SB-300079] | 51% |
| COc1ccc(-n2cnc3c(N)ncnc32)cc1 [SKF-97236] | 0% |
| CCc1ccc(-c2ccc3c(c2)-c2nn(C)cc2S(=O)(=O)N3C)cc1 | 21% |
| Cc1ccc(Oc2ccc(Nc3ncnc4cc[nH]c34)cc2C)cn1 | 0% |
| O=C(Nc1n[nH]c2nc(-c3ccccc3)c(Br)cc12)C1CC1 [SB-708998] | 0% |
| Cc1ccccc1COc1cc(-n2cnc3cc(Cl)ccc32)sc1C(N)=O [GW813349] | 4% |
| COc1cc(OC)cc(-c2cc3cnc(N)nc3nc2NC(=O)NC(C)(C)C)c1 | 0% |
| COc1cc(Nc2nccc(N3CCC(NC(=O)C(C)c4ccc(Cl)cc4)C3)n2)cc(OC)c1OC (stereo not drawn) [GSK1379757] | 30% |
| CCCC(=O)Nc1n[nH]c2ncc(-c3cccc4ccccc34)cc12 [SB-642057] | 6% |
| COc1ccc(-c2coc3ccc(-c4nnc(SCc5cccc(C#N)c5)o4)cc23)cc1 | 0% |
| Cc1nnc(-c2ccc3ncn(-c4ccc(S(C)=O)cc4)c3c2)o1 (stereo not drawn) | 0% |
| O=C1NC(=O)C(c2ccccc2)=C1Nc1cccc(O)c1 [SB-390534] | 0% |
| Nc1ncnc2c1ncn2-c1cccc2ccccc12 [SKF-97184] | 0% |
| COc1ccc(Nc2nccc(N3CCC(NS(=O)(=O)c4ccc(NC(C)=O)cc4)C3)n2)cc1 (stereo not drawn) [GSK1379729] | 37% |
| COc1cc2ncn(-c3cc(OCc4ccc(S(C)(=O)=O)cc4)c(C(N)=O)s3)c2cc1OC [GW869979] | 0% |
